Source: PubChem BioAssay (Tox21)
“And” between values parts separate entries of the source, which are not always exact repeats. Identical values can stand only once. Inconclusive results are not listed. The source made the active and inactive calls. Unless noted, the call rests on the fitted dose curve; in most records, active means well fitted curve in the direction sought with a large enough effect in the repeat runs; inconclusive means weak or mixed curves; inactive means no such curve, though single readings can be large; an effect the other way counts as inactive or inconclusive.

Columns and labels:
[1] = qHTS assay to test for compound auto fluorescence at 535 nm (green) in HEK293 cells (AID 720680)
[2] = qHTS assay to test for compound auto fluorescence at 460 nm (blue) in HEK293 cell free culture (AID 720681)
In short: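 Blue fluorescence (Ex 405/Em 460 nm, triamterene-equivalent) was read immediately after pin transfer of compound or DMSO into medium (DMEM, 10% FBS) without cells.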

[3] = qHTS assay to test for compound auto fluorescence at 535 nm (green) in HEK293 cell free culture (AID 720682)
In short: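 Intrinsic compound fluorescence is measured in culture medium containing 10% FBS, with excitation at 485 nm and detection at 535 nm, referenced to fluorescein.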

[4] = qHTS assay to test for compound auto fluorescence at 590 nm (red) in HEK293 cell free culture (AID 720683)
In short: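 Red-channel autofluorescence of compounds in culture medium (DMEM, 10% FBS), no cells, measured at 540/590 nm. Rose Bengal sodium is the reference fluorophore for equivalence.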

[5] = qHTS assay to test for compound auto fluorescence at 590 nm (red) in HepG2 cell free culture (AID 720684)
In short: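 Plate contents were MEM with 10% FBS plus test compound or DMSO, no cells. Fluorescence was recorded with 540 nm excitation and 590 nm emission.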

[6] = qHTS assay to test for compound auto fluorescence at 460 nm (blue) in HepG2 cell free culture (AID 720685)
In short: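 Compound (23 nL) or DMSO pinned into cell-free MEM with 10% FBS; blue fluorescence read at 405/460 nm excitation/emission, expressed as auto-fluorescence equivalency to triamterene.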

[7] = qHTS assay to test for compound auto fluorescence at 535 nm (green) in HepG2 cell free culture (AID 720686)
[8] = qHTS assay to test for compound auto fluorescence at 460 nm (blue) in HepG2 cells (AID 720687)
In short: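 Blue-channel autofluorescence (Ex/Em 405/460 nm, triamterene-equivalent) was measured after 1 hr compound exposure at 37 C, 5% CO2. Cells were HepG2, plated overnight at 37 C in MEM plus 10% FBS.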

[9] = qHTS assay to identify small molecule antagonists of the glucocorticoid receptor (GR) signaling pathway - cell viability counter screen (AID 720693); further: nearly all actives have a fitted effect of over 55% in size; further: potency means the concentration at half of the fitted maximal effect
[10] = qHTS assay for identifying genotoxic compounds that show differential cytotoxicity against isogenic chicken DT40 cell lines with known DNA damage response pathways - wild type cell line (AID 743012); further: nearly all actives have a fitted effect of over 60% in size; further: potency means the concentration at half of the fitted maximal effect
In short: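 Quantitative HTS on parental DT40 cells: 40 h compound treatment at 37 C/5% CO2, with viability then determined by CellTiter-Glo luminescence. Values serve as the DNA repair-proficient reference for differential cytotoxicity.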

[11] = qHTS assay for identifying genotoxic compounds that show differential cytotoxicity against isogenic chicken DT40 cell lines with known DNA damage response pathways - Rev3 mutant cell line (AID 743014); further: nearly all actives have a fitted effect of over 55% in size; further: potency means the concentration at half of the fitted maximal effect
[12] = qHTS assay for identifying genotoxic compounds that show differential cytotoxicity against isogenic chicken DT40 cell lines with known DNA damage response pathways - Rad54/Ku70 mutant cell line (AID 743015); further: nearly all actives have a fitted effect of over 60% in size; further: potency means the concentration at half of the fitted maximal effect
[13] = qHTS assay to identify small molecule antagonists of the androgen receptor (AR) signaling pathway - cell viability counter screen (AID 743033; further: nearly all actives have a fitted effect of over 45% in size; further: potency means the concentration at half of the fitted maximal effect)
[14] = molecular target: Androgen receptor (Homo sapiens) (UniProt P10275); experiment: qHTS assay to identify small molecule agonists of the androgen receptor (AR) signaling pathway (AID 743036; active means well fitted activation curve with a large enough effect in the signal ratio in the repeat runs, with a control signal flat, not every such curve was filed as active; the % refers to the signal ratio)
Chain of Androgen receptor (Homo sapiens) (P10275 whole entry, looked up): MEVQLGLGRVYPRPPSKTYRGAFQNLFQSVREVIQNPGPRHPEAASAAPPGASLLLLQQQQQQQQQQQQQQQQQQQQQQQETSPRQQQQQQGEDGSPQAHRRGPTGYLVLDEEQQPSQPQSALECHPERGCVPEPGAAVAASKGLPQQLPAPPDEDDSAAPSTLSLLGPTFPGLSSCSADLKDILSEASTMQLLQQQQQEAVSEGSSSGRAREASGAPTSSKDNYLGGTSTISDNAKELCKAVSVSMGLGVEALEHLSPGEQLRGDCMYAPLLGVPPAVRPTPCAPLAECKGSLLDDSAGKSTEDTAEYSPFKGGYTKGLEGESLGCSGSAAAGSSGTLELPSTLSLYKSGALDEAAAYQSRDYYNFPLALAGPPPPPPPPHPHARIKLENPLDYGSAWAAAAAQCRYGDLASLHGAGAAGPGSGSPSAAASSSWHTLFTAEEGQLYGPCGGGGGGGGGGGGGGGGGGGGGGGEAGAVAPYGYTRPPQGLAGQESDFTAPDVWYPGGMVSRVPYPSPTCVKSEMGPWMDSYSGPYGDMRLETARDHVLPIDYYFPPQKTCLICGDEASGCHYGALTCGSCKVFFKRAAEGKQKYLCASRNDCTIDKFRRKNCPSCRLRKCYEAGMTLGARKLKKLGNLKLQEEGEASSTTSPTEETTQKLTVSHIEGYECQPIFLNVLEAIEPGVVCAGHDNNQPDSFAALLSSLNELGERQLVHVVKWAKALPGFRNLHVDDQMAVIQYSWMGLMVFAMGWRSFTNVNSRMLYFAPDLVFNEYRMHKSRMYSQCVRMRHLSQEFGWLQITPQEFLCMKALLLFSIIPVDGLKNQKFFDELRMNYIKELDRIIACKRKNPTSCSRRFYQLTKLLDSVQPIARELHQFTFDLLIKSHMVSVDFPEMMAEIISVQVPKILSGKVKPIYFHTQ
In short: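 Agonist activity was scored by beta-lactamase reporter fluorescence in stably transfected HEK293 cells exposed to compounds for 16 h at 37C and 5% CO2. Substrate loading took 2 h at room temperature.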

[15] = qHTS assay to identify small molecule antagonists of the androgen receptor (AR) signaling pathway using the MDA cell line - cell viability counter screen (AID 743041; further: nearly all actives have a fitted effect of over 45% in size; further: potency means the concentration at half of the fitted maximal effect)
In short: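 R1881-driven MDA-kb2 AR-luc cells, 3,000/well, were dosed with library compounds for 16 h; cell health came from CellTiter-Fluor fluorescence in the reporter wells.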

[16] = molecular target: Androgen receptor (Homo sapiens) (UniProt P10275); experiment: qHTS assay to identify small molecule antagonists of the androgen receptor (AR) signaling pathway using the MDA cell line (AID 743042; further: nearly all actives have a fitted effect of over 55% in size; further: potency means the concentration at half of the fitted maximal effect)
In short: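 Antagonist mode: compounds plus R1881 agonist added to MDA-kb2 AR-luc cells, incubated 16 h at 37C. Luciferase reporter luminescence quantified, with multiplexed CellTiter-Fluor readout for cell viability.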

[17] = molecular target: Glucocorticoid receptor (Homo sapiens) (UniProt P04150); experiment: qHTS assay to identify small molecule antagonists of the glucocorticoid receptor (GR) signaling pathway (AID 720692; active means well fitted inhibition curve with a large enough effect in the signal ratio in the repeat runs, not every such curve was filed as active; the % refers to the signal ratio; further: potency means the concentration at half of the fitted maximal effect)
Chain of Glucocorticoid receptor (Homo sapiens) (P04150 whole entry, looked up): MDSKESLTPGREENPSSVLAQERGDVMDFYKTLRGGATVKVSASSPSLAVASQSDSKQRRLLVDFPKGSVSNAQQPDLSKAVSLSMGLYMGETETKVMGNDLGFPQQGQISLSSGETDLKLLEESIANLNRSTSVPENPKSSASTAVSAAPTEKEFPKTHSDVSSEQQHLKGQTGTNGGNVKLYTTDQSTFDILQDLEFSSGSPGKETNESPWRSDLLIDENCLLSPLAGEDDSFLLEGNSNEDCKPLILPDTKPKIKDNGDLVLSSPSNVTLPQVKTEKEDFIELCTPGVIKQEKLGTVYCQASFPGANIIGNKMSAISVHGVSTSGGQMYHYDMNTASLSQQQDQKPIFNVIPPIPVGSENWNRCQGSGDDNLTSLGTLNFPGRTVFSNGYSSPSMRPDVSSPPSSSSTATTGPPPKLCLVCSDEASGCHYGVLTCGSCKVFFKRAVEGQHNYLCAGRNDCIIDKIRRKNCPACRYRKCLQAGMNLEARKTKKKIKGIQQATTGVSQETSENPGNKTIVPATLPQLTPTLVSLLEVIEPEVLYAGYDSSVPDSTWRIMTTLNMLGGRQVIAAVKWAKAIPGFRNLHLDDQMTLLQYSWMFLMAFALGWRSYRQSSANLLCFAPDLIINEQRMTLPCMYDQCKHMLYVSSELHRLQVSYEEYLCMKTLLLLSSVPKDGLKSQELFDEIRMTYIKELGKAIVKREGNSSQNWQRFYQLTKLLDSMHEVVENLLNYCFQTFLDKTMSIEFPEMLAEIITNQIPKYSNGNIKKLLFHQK
In short: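 Fluorescence from cleaved LiveBLAzer B/G FRET substrate reports GRE-driven beta-lactamase in HeLa cells; compounds are tested against 5 nM dexamethasone (final) over 18 h at 37 C, substrate incubation 2 h at room temperature.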

[18] = molecular target: Androgen receptor (Homo sapiens) (UniProt P10275); experiment: qHTS assay to identify small molecule agonists of the androgen receptor (AR) signaling pathway using the MDA cell line (AID 743040; further: nearly all actives have a fitted effect of over 20% in size)
In short: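 After a 5 h incubation at 37C and 0% CO2, MDA-kb2 reporter cells were dosed with compounds in DMSO and kept 16 h under the same conditions. Luciferase activity was then read as luminescence with ONE-Glo.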

Measured: Potency

O=C(O)COc1ccccc1/C=N/NC(=O)c1ccncc1
not listed: [17] | [18]
inactive: all other assays above

O=C(O)Cc1nn(Cc2ccc(Br)cc2F)c(=O)c2ccccc12
not listed: [17] | [18]
inactive: all other assays above

C[C@@H]1C[C@H]2[C@@H]3C[C@H](F)C4=CC(=O)C=C[C@]4(C)[C@@]3(Cl)[C@@H](O)C[C@]2(C)[C@H]1C(=O)COC(=O)C(C)(C)C
not listed: [11] | [13] | [14] | [16] | [17] | [18]
inactive: all other assays above

NCC1CCC(C(=O)O)CC1 (stereo not given)
not listed: [13] | [14] | [16] | [17] | [18]
inactive: all other assays above

C=C1C(=C/C=C2\CCC[C@]3(C)[C@@H]([C@H](C)CCCC(C)C)CC[C@@H]23)C[C@@H](O)C[C@@H]1O
active: [17] 8.49 µM | [9] 21.3 µM | [10] 5.96 µM | [11] 13.3 µM | [12] 6.68 µM
not listed: [14] | [16] | [18]
inactive: all other assays above

Cc1ccc(Cl)c(N)c1Cl
active: [10] 61.1 µM | [11] 68.6 µM
not listed: [14] | [16] | [17] | [18]
inactive: all other assays above

C=C(Nc1ccc(OCC)cc1)Nc1ccc(OCC)cc1
active: [10] 29.8 µM and 23.7 µM | [12] 23.7 µM
not listed: [11] | [14] | [16] | [17] | [18]
inactive: all other assays above

N#Cc1nc(Cl)c(Cl)c(Cl)c1Cl
active: [17] 1.23 µM | [9] 19.5 µM | [10] 1.54 µM | [11] 1.72 µM | [12] 1.54 µM | [13] 9.77 µM | [15] 30.6 µM | [16] 6.86 µM
not listed: [14]
inactive: all other assays above

O=C1CCC/C=C\CCCCCCCCCC1
not listed: [11] | [12] | [13] | [14] | [16] | [17] | [18]
inactive: all other assays above

C[S+](CC[C@H](N)C(=O)O)C[C@H]1O[C@@H](n2cnc3c(N)ncnc32)[C@H](O)[C@@H]1O (stereo not given in full)
not listed: [14] | [16] | [17] | [18]
inactive: all other assays above

NC[C@H]1O[C@H](O[C@H]2[C@H](O)[C@@H](O[C@H]3O[C@H](CO)[C@@H](O)[C@H](N)[C@H]3O)[C@H](N)C[C@@H]2N)[C@H](N)C[C@@H]1O
not listed: [14] | [16] | [17] | [18]
inactive: all other assays above

CCOc1ccc(NC(=S)Nc2ccc(OCC)cc2)cc1
not listed: [12] | [14] | [16] | [17] | [18]
inactive: all other assays above

NC(=O)c1cc[n+](CC2=C(C(=O)O)N3C(=O)[C@@H](NC(=O)C(c4ccccc4)S(=O)(=O)[O-])[C@H]3SC2)cc1 (stereo not given in full)
not listed: [12] | [13] | [14] | [17]
inactive: all other assays above

NC(=O)CC[C@@H]1NC(=O)[C@H](Cc2ccccc2)NC(=O)[C@H](Cc2ccc(O)cc2)NC(=O)[C@@H](N)CSSC[C@@H](C(=O)N2CCC[C@H]2C(=O)N[C@@H](CCCN=C(N)N)C(=O)NCC(N)=O)NC(=O)[C@H](CC(N)=O)NC1=O
not listed: [14] | [16] | [17] | [18]
inactive: all other assays above

CCN1\C(=C/C=C/C=C/c2sc3ccccc3[n+]2CC)Sc2ccccc21
active: [9] 23.9 µM and 21.3 µM | [10] 133 nM and 298 nM | [11] 237 nM and 841 nM | [12] 168 nM and 335 nM | [13] 2.68 µM and 8.49 µM | [15] 1.68 µM and 5.96 µM
not listed: [14] | [16] | [17] | [18]
inactive: all other assays above
